# High-throughput results: PubChem, National Center for Advancing Translational Sciences (NCATS)
# Shown are actives, neighbours in structure and some others; about 2.4% of the full set was active somewhere.
# Pol eta inh: inhibitors of human DNA polymerase eta | Q9Y253 | recombinant Pol eta, fluorescent DNA replication assay | Potency, µM (top dose mostly 114 µM), for the others: top-dose activity change, negative = inhibition, usual class: inhibitors | hit rate 1.2% among 390,000 | AID 588591; further: on the % scale 0 is the no-effect control and ±100 the full control effect
#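 Pol eta at 10 nM preincubated with compounds 15 min at room temperature; reaction started with fluorescent substrate (50 nM final) and read kinetically at 0 and 10 min.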
# FEN1 inhibitor: blocks human flap endonuclease 1; P39748; Recombinant FEN1 flap cleavage, fluorescence, 15 min; Potency, µM (series often up to 114 µM), for the others: top-dose activity change, negative = inhibition, hits mostly inhibitors; hit rate 0.35% among 390,000; further: on the % scale 0 is the no-effect control and ±100 the full control effect; nearly all actives have a fitted effect of over 65% in size
#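 FEN1 at 10 nM preincubated with compounds 15 min at room temperature, then flap DNA substrate added at 50 nM final. Signal read at 0 and 15 min; concentration-response fitted with four-parameter Hill equation.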
# WRN helicase inh: inhibitors of human WRN helicase; AID 651768; Potency, µM (series often up to 114 µM), inactives show top-dose activity change, negative = inhibition, usual class: inhibitors; Q14191; WRN helicase unwinding, fluorescent forked duplex, kinetic; hit rate 0.46% among 360,000; further: on the % scale 0 is the no-effect control and ±100 the full control effect; nearly all actives have a fitted effect of over 55% in size
# Target sequence (Q14191 whole entry, looked up): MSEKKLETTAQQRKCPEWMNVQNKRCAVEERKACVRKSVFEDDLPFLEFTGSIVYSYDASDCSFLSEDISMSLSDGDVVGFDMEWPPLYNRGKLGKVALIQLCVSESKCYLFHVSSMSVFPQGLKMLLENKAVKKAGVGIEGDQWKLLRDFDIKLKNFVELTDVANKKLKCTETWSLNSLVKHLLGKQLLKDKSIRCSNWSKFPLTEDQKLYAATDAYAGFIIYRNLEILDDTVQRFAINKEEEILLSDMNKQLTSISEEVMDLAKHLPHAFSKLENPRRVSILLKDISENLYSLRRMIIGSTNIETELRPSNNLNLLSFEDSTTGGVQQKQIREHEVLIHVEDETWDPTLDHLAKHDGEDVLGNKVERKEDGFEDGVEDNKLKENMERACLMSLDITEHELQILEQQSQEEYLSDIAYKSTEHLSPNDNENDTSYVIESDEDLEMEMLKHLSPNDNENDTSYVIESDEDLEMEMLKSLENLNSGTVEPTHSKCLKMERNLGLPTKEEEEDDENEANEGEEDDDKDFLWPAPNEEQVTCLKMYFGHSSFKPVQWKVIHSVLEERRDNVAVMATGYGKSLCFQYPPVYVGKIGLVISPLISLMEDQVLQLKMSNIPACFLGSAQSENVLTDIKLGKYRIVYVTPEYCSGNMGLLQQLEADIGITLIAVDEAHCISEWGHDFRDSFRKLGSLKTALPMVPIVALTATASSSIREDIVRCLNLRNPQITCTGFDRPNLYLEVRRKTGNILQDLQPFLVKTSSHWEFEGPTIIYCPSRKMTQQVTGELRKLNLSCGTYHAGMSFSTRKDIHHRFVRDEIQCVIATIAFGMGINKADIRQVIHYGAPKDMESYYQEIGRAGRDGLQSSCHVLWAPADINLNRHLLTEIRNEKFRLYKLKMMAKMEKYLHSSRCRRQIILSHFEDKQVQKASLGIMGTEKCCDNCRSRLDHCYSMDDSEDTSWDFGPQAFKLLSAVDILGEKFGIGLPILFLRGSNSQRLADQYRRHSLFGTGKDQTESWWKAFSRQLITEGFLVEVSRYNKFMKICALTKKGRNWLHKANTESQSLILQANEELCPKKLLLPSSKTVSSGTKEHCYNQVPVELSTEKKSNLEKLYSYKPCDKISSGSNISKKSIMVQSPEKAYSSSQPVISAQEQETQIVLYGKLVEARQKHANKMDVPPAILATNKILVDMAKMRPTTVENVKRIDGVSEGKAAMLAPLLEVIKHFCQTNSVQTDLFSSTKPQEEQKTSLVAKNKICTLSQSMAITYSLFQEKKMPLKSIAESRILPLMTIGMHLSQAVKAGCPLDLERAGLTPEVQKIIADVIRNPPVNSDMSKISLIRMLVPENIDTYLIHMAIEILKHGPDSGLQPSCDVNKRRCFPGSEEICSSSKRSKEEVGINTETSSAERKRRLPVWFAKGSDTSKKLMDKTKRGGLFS
#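 WRN at 20 nM final was preincubated with compound for 15 min at room temperature; reaction started with 100 nM forked duplex oligonucleotide carrying fluorophore and quencher plus 2 mM ATP (final). Unwinding followed kinetically by red fluorescence (ex 525/em 598 nm).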
# POLI inh: blocks human DNA polymerase iota activity; Q9UNA4; Pol iota fluorescent replication assay, 10 min; hit rate 1% among 390,000; AID 588590; Potency, µM (titrated, usually from 115 µM), without a hit: top-dose activity, negative = inhibition, usual class: inhibitors
#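 Fluorescent replication assay read twice, at 0 min and 10 min after adding 50 nM (final) substrate. Enzyme (10 nM) and compounds were first incubated 15 min at room temperature; enzyme-free buffer wells were negative controls.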
# Pol beta inh: inhibitors of human DNA polymerase beta. hit rate 1.3% among 340,000. Pol beta primer extension/strand displacement, fluorescence kinetic. P06746. Potency, µM (top dose mostly 114 µM), inactives show at the top dose activity change, negative = inhibition, actives largely listed as inhibitors; further: on the % scale 0 is the no-effect control and ±100 the full control effect
#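 Human Pol beta at 10 nM; strand-displacement substrate 50 nM final. Compound exposure 15 min at room temperature before start, reaction 10 min at room temperature.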
# POLK inh: blocks human DNA polymerase kappa activity | hit rate 0.53% among 400,000 | Q9UBT6 | Potency, µM (titrated, usually from 107 µM), for the others: at the highest dose activity, negative = inhibition, most hits filed as inhibitors | purified Pol kappa, fluorescent DNA synthesis assay, 10 min | AID 588579; further: on the % scale 0 is the no-effect control and ±100 the full control effect
#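 Kinetic fluorescence screen: compound preincubated 15 min RT with 10 nM enzyme; 50 nM substrate (final) initiates; reads at 0/10 min.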
# Numbers without * were called inactive; ? = inconclusive; / = no result given; [ ] = remark or other dose. The call rests on the fitted dose curve; in most records, active means well fitted curve in the direction sought with a large enough effect; inconclusive means small, poorly fitted or top-dose-only effect, or another doubt; inactive means no such curve, though single readings can be large; an effect the other way counts as inactive or inconclusive. Potency means the concentration at half of the fitted maximal effect.
SMILES,Pol eta inh,FEN1 inhibitor,WRN helicase inh,POLI inh,Pol beta inh,POLK inh
CN(C)c1ncnc2ccc(-c3ccc4c(c3)OCO4)cc12,/,/,/,/,/,-11.4%[60.1 µM]
C[C@H](CCCC(C)(C)O)[C@H]1CC[C@H]2[C@@H]3CC=C4C[C@@H](O)CC[C@]4(C)[C@H]3CC[C@]12C,/,/,/,/,/,-8.4%[19.4 µM]
COC(=O)CCCC1=CC2=CC(=O)C(C)(OC(=O)c3cccs3)C(=O)C2=CN1C1CCCC1 (configuration not stated),1.3%,10.4%,-8.2%[57.1 µM],?,6.4%,-8.1%
Cc1cc2c(cc1C)N[C@]1(C[C@H]3CCCC(=O)N4CC[C@@H](C1)[C@@H]34)C(=Nc1ccccc1C)N2,/,-1.8%,/,-15.4%,/,13.9%
CC1CCCCN1C(=O)c1cnn2c1NC(=C1CC1)C=C2C(F)F (configuration not stated),/,-14.9%,/,-20.0%,/,-20.8%
Cc1cc(O)c(C(C)C)cc1N=Cc1ccc(N(C)C)cc1,-21.1%,9.5%,?,?,/,-13.2%
CC1(C)N([O-])C2=C(CCCC2)[N+]1=O,22.4µM*,-10.0%,-34.2%,?,25.1µM*,?
CCOC(=O)c1c(N)n(-c2ccc(CC)cc2)c2nc3ccccc3nc12,-18.0%,5.9%,/,92.6%,1.6%,-1.1%
Cc1ccc(-c2ccc(/C=C3/NC(=O)NC3=O)o2)cc1[N+](=O)[O-],?,-21.4%,-28.8%,50.1µM*,-4.0%,?
COc1ccc(-c2[nH]c(-c3ccc(C)cc3)nc2SCC(=O)NCc2ccco2)cc1OC,-4.6%,19.3%,-2.5%,-11.0%,79.4µM*,6.4%
CCOc1ccc(CCNC(=O)c2cc3cc4cc(OC)ccc4nc3s2)cc1OCC,-11.3%,11.5%,/,-3.6%,14.1µM*,-28.8%
COc1ccc(-c2nc3cccc(C)n3c2Nc2ccc(C)cc2)cc1,/,-2.6%,/,-6.0%,/,-9.0%
COc1ccc(N=C2NC(=O)/C(=C/c3ccc(O)c(OC)c3)S2)cc1,?,?,?,?,39.8µM*,-29.1%
COC(=O)c1c(NC(=O)c2ccccc2)sc(C(N)=O)c1C,-16.2%,1.1%,-4.8%[11.6 µM],89.1µM*,13.7%,-6.1%
CC[C@H](C)/C=C/C1=CC2=C(Cl)C(=O)[C@@]3(C)OC(=O)C(C(=O)[C@H](C)[C@@H](C)O)=C3C2=CO1,17.8µM*,?,?,?,/,?
CCn1c(=S)[nH]c2c(=O)n(C)c(=O)n(C)c21,-1.6%,1.9%,50.1µM*,?,/,-7.5%
CC(/C=N/NC(=O)c1ccc(Br)cc1)=C\c1ccccc1,-10.6%,-27.1%,-22.2%,?,22.4µM*,0.5%[60.1 µM]
CNc1ccc(Br)cc(C(=O)/C=C/c2ccc(OC)cc2)c1=O,?,3.8%,-7.8%[11.6 µM],?,28.2µM*,-17.1%
Oc1ccc(/C=N/N(Cc2ccccc2)c2ccccc2)c(O)c1O,-25.5%,-27.5%,?,38.6%,6.31µM*,-37.7%
Cc1ccc(-c2csc3ncnc(Sc4nnnn4-c4ccccc4)c23)cc1,/,-16.9%,/,-5.6%,/,-14.6%
CCc1nnc(NS(=O)(=O)c2ccc(NC(=S)NC(=O)/C=C/c3ccc(OC)cc3)cc2)s1,-11.0%,50.1µM*,?,44.7µM*,-8.3%,?
CN(C(=O)c1ccoc1)c1ccccc1I,/,-12.5%,/,-15.3%,/,-5.9%
CCNc1ncc2ncc(=O)n(Cc3ccc(F)cc3)c2n1,/,/,/,/,/,-5.8%[60.1 µM]
C[C@@H]1[C@H](c2ccccc2)OCCS(=O)(=O)N1Cc1cccc(C(F)(F)F)c1,/,-3.3%,/,35.5%,/,-12.4%
CC(C)CNC(=O)c1cccc(NC(=O)c2ccc(NC(=O)c3ccco3)cc2)c1,-8.8%,-6.4%,-13.9%,?,25.1µM*,-13.9%
Cc1ccc2nc(/C=C/c3ccc(N(C)C)cc3)ccc2c1,/,9.7%,/,64.3%,/,7.0%
